From PubChem BioAssay AID588849 (Broad Institute, 2011) come the findings set out here.

In the test the target is CAAX prenyl protease 2 (Homo sapiens) (UniProt Q9Y256). The test can be described thus: inhibition of Ras-converting CAAX protease Rce1 – biochemical, yeast membranes, quenched-peptide fluorescence, cherry-pick, dose response (AID 588849). The note with it: yeast membrane fractions expressing human Rce1, quenched-peptide fluorescence, 4 h; series mostly up to 10 µM.

Entries with a potency or affinity are not part of this list. The source made the active and inactive calls. No rule for the calls is given here.

Sequence of CAAX prenyl protease 2 (Homo sapiens) (Q9Y256 whole entry, looked up): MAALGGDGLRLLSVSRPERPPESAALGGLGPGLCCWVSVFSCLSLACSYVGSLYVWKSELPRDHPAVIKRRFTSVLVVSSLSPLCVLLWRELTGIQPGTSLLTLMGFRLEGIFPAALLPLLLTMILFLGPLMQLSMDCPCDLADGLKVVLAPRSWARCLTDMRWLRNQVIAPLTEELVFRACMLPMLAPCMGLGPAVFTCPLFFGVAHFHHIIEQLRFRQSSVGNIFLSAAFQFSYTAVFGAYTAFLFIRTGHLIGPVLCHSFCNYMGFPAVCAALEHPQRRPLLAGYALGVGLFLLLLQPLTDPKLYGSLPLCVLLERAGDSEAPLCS

On to `Cc1nc(SC(C(=O)c2ccccc2)c2ccccc2)nc2ccccc12` (stereo not given), for which the compound was called inactive.

Turning to `c1ccc(-n2cnnc2SCc2cn3cccnc3n2)cc1`, the call was inactive.

Turning to `COc1cc2c(cc1OC)C(C)N(C(=O)CCNC(=O)c1ccccc1)CC2` (stereo not given), the result was inactive.

Regarding `COc1ccccc1N1CCN(c2ncc(C(=O)N3CCN(c4cccc(Cl)c4)CC3)c3ccccc23)CC1`, the compound was called inactive.

Consider `Cc1cc(C)cc(Nc2nc(-c3ccc(S(=O)(=O)N4CCCC4)cc3)cs2)c1`, for which the compound was classed as inactive.

Take `CCC(COC)NC(=O)CCc1nnc(Cc2cccc(C(F)(F)F)c2)o1` (stereo not given): the compound was called inactive.

Turning to `Cc1ccc(C(=O)N/C(=C/c2ccco2)C(=O)Nc2cccc(C(=O)O)c2)cc1`, the compound was classed as inactive.

As to `COC(C[C@@H]1O[C@@H]1C(=O)[C@@H](C)OCc1ccccc1)OC`, the result was inactive.

As to `O=c1c(-c2nnc(SCc3ccc(Cl)c(Cl)c3)o2)cccn1Cc1ccccc1`, the call was inactive.

Turning to `COc1ccc(Br)cc1C(=O)Nc1cc(C)cc(C)c1`, the compound was classed as inactive.

As to `O=C(Nc1ccccc1N1CCOCC1)C1CCN(S(=O)(=O)c2ccc(F)cc2)CC1`, the compound was called inactive.

`CN1CCN(Cc2c(C(=O)N/N=C/c3cccc(Br)c3)nnn2-c2nonc2N)CC1`: the call was inactive.

As for `O=C(Nc1ccc(N2CCOCC2)c(Cl)c1)c1cc2ccccc2o1`, the compound was classed as inactive.

With `COc1ccc(OC)c(Cc2nnc(CCC(=O)N3CCN(C4CCCC4)CC3)o2)c1`, the compound was classed as inactive.

Turning to `Cc1cc(C)c2nc(N(CCCN(C)C)C(=O)c3ccc4c(c3)CCCC4)sc2c1`, the outcome was inactive.

As to `Cc1ccc(OCCn2c3ccccc3n3nc(C)c(=O)nc23)cc1`, the call was inactive.

Consider `CCCCNC(=S)NNC(=O)CCn1cc(C)cn1`, for which the call was inactive.

With `COc1ccc(-c2cc(C(F)(F)F)nc(SCC(=O)NCc3cnn(C)c3C)n2)cc1OC`, the compound was called inactive.

`O=C(O/N=C\c1ccc(N2CCCCC2)c([N+](=O)[O-])c1)c1cccc(C(F)(F)F)c1`: the result was inactive.

`COc1ccc2[nH]c(C(=O)NCCCn3ccnc3)cc2c1`: the compound was classed as inactive.

As to `CN1CCN(C(=S)NC(=O)c2ccccc2Cl)CC1`, the result was inactive.

Turning to `COc1cccc(C2CC(c3cccs3)=NN2C(=O)CSc2nc3c(cnn3-c3ccc(F)cc3)c(=O)[nH]2)c1OC` (stereo not given), the result was inactive.

As to `CCCCCCCCNC(C)C(O)c1ccc(SC(C)C)cc1` (stereo not given), the compound was classed as inactive.

As to `N#CC(/C(=N/S(=O)(=O)c1cccs1)c1ccccc1)c1nc2ccccc2[nH]1` (stereo not given), the compound was classed as inactive.

`COCc1c(Br)c(C)[nH]c(=O)c1C#N`: the outcome was inactive.

In the case of `Nc1nc2c(ncn2COC(CO)CO)c(=O)[nH]1`, the outcome was inactive.

Regarding `CCNC(=S)NNC(=O)CCn1cc(C)cn1`, the call was inactive.

Take `Cc1cc2cc(C#N)c(NCCNC(=S)NCCCN3CCOCC3)nc2cc1C`: the outcome was inactive.

On to `CC(C)c1ccc(NC(=O)COc2nncc3ccccc23)cc1`, for which the compound was classed as inactive.

As for `Cc1ccc(C(=O)c2c3ccccc3[n+]([O-])n2CCO)cc1`, the outcome was inactive.
